Assay outcomes: PubChem BioAssay, Broad Institute
EBV LMP1 NFkB – EBV LMP1-driven NF-kappaB luciferase reporter inhibitors, primary screen, cell-based, luminescence, single point | LMP1-induced NF-kappaB luciferase reporter cells | inhibition, % at 12.5 µM | 350,000 tested, 0.69% active | AID 504558, 2011; in the data active means inhibition above about 41%; inconclusive means no clear call, values can overlap the other calls
LGR2 antag – inhibitors of bursicon-induced LGR2 CRE-luciferase signal, primary screen, cell-based, HEK293, CRE-luciferase reporter, bursicon stimulation; 380,000 tested, 0.35% active; bursicon-stimulated, 4 h; inhibition, % at 9.99 µM; Drosophila bursicon receptor LGR2 (rickets);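 active means drop in luminescence signal, shown as inhibition above about 50% in the replicate tests, limit read from the data, passing the limit was not always enough; inconclusive means probably only some replicates passing the limit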;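 further: agonist challenge used bursicon conditioned medium at about half maximal strength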
MITF TRPM1 inh – inhibitors of MITF-dependent TRPM1 promoter reporter, primary screen, cell-based, SK-MEL-5, single point, luciferase; SK-MEL-5 TRPM1 promoter luciferase, 24 h; 330,000 tested, 0.83% active; AID 488899, 2010; inhibition, % at 12.5 µM;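 active means mean inhibition across replicates of 60% or more, whatever share of single replicates reaches that level; inconclusive means some that reach 60%, reason not given; inactive means mean inhibition across replicates below 60%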
Shn3 3UTR inh – reduction of Shn3 3'UTR firefly luciferase signal, primary screen, Schnurri-3 inhibitor project, cell-based, Clone20 osteoblasts, set 2; AID 588674, 2011; 360,000 tested, 0.52% active; Clone20 osteoblast Shn3 3'UTR firefly luciferase, 24 h; inhibition, % at 12.5 µM;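 active means mean inhibition of at least 75% with every replicate also reaching 75%; inconclusive means mean inhibition at least 75% but some replicate below; inactive means mean inhibition below 75%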
EWS-Fli block – EWS/Fli-driven NR0B1 reporter inhibitors, primary screen, A673 cells, NR0B1 luciferase, luminescence, MLPCN library; AID 651661, 2012; inhibition, % at 12.6 µM; 350,000 tested, 0.67% active; viability-normalised;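 active means mean inhibition of at least 50% after viability correction, with every replicate also passing that limit; inconclusive means mean reaches 50% but only one of two replicates passes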;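 further: firefly luciferase signal divided by Alamar Blue viability fluorescence both relative to DMSO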
PAX8 inh HTS – inhibitors of PAX8-driven TPO luciferase reporter, primary screen, RMG-I cells, single concentration. SteadyGlo, 24 h. inhibition, % at 12.6 µM. 360,000 tested, 1.2% active. AID 652154, 2013;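 active means mean replicate inhibition at least 60% with every replicate also reaching 60%; inconclusive means only one of the two criteria is met; inactive means mean below 60% and not all replicates reaching 60%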;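 further: luciferase light reporting Pax8 driven TPO promoter activity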
Numbers stand for hits; - = inactive; ? = inconclusive; . = not tested or not shown; ! = not active in a repeat. This is a sample that favours compounds with a hit; in the whole collection about 2.2% have one here.

SMILES	EBV LMP1 NFkB	LGR2 antag	MITF TRPM1 inh	Shn3 3UTR inh	EWS-Fli block	PAX8 inh HTS
C[C@@H]1CCCCO[C@H](CN(C)S(=O)(=O)c2ccc(Cl)cc2)[C@@H](C)CN([C@@H](C)CO)C(=O)c2cc(NC(=O)Nc3ccc(C(F)(F)F)cc3)ccc2O1	.	-	.	.	-	82
O=C(Nc1nc2cc3c(cc2s1)OCCO3)c1ccncc1	-	-	-	-	-	-
CO[C@@H]1CN(C)C(=O)c2ccc(NC(=O)C3CC3)cc2OC[C@H](C)NC[C@@H]1C	.	-	.	.	-	-
CN(C)C(=O)[C@H]1[C@H](CO)[C@H]2Cn3c(ccc(-c4cccc(F)c4)c3=O)[C@H]2N1C(=O)c1ccccn1	.	-	.	.	-	-
CC[C@@]1(O)C(=O)OCc2c1cc1n(c2=O)Cc2cc3c(N)cccc3nc2-1	83	.	80	-	?	99
Cc1nc(-c2ccc(NC(=O)c3ccco3)cc2)cs1	64	93	73	-	84	88
COc1ccc2cc3cc(C(=O)NCCc4ccc(OC)c(OC)c4)oc3nc2c1	-	.	65.1	-	.	.
CCOC(=O)/C=C(\C)Sc1cc(O)c2ccccc2c1O	-	-	83	-	-	-
Cc1oc(=O)c(NC(=O)c2ccccc2)cc1C(N)=O	-	-	-	-	-	-
NC1=NC[C@H](Cc2ccc(O)cc2)N1CCc1cc(C(F)(F)F)cc(C(F)(F)F)c1	-	.	-	-	-	-
CCCn1c(CN2CCN(C(=O)OCC)CC2)nc2cc(NC(=O)CC)ccc21	-	-	-	-	59	-
CCCSc1cc(NCCOC(=O)CCC)c([N+](=O)[O-])c2nonc12	-	-	-	-	.	-
COCC(=O)N1[C@H](C(=O)Nc2ccccc2)[C@@H](CO)[C@@H]2Cn3c(ccc(-c4ccccc4)c3=O)[C@@H]21	.	-	.	.	-	.
CCOC(=O)N1CCN(C(=O)CSCC(=O)Nc2nc(-c3ccc(OC)cc3)cs2)CC1	-	.	-	-	.	.
C[C@@H]1CCCCO[C@H](CN(C)C(=O)NC2CCCCC2)[C@@H](C)CN([C@@H](C)CO)C(=O)c2cc(NC(=O)NC3CCCCC3)ccc2O1	.	-	.	.	-	-
CCN(CC)C(=O)C1CCCN(c2ccc([N+](=O)[O-])cc2[N+](=O)[O-])C1 (configuration not stated)	52	-	-	-	-	-
COC(=O)/C(C#N)=C/c1ccc(OC(=O)c2ccccn2)cc1	-	-	-	-	52	-
C[C@@H]1CCCCO[C@@H](CN(C)CC2CCCCC2)[C@@H](C)CN([C@@H](C)CO)C(=O)c2cc(NS(=O)(=O)c3ccc(F)cc3)ccc2O1	.	-	.	.	-	72
Cc1ncc(CO)c(/C=N/NC(=O)c2cc3c(s2)CCCC3)c1O	-	-	-	91	-	-
CC(=O)N(C)C[C@@H]1Oc2ncc(C#Cc3ccc(F)cc3)cc2C(=O)N([C@@H](C)CO)C[C@@H]1C	.	-	.	.	-	-
CCCCOc1ccc2ccccc2c1C=O	-	.	-	-	.	-
Cc1c(Cl)cccc1N1C(=O)CC(Sc2ccccc2N)C1=O (configuration not stated)	-	-	.	-	-	-
CCCC(=O)Nc1ccc2c(c1)C(=O)N(C)[C@H]1CC[C@@H](CC(=O)Nc3cn(C)nc3C)O[C@@H]1CO2	.	-	.	.	-	-
O=C(NC1CCCCC1)N[C@H]1C=C[C@@H](CC(=O)N2CCOCC2)O[C@H]1CO	.	-	.	.	.	.
CC(=O)N(C)C[C@H]1Oc2ncc(C#CC(C)(C)O)cc2C(=O)N([C@@H](C)CO)C[C@H]1C	.	-	.	.	-	.
SMILES	EBV LMP1 NFkB	LGR2 antag	MITF TRPM1 inh	Shn3 3UTR inh	EWS-Fli block	PAX8 inh HTS
C[C@@H]1CN([C@@H](C)CO)C(=O)c2cc(Br)cnc2O[C@H]1CN(C)C(=O)C1CCC1	.	-	.	.	-	.
CCNC(=O)[C@H]1[C@H](CO)[C@H]2Cn3c(ccc(-c4ccccc4)c3=O)[C@@H]1N2CCC(F)(F)F	.	-	.	.	-	.
COCCN(C(=O)COC(=O)/C=C/c1nc2ccccc2s1)c1c(N)n(Cc2ccccc2)c(=O)[nH]c1=O	-	-	-	-	-	76
O=C(C[C@@H]1CC[C@H](NC(=O)C2CC2)[C@@H](CO)O1)NCC1CC1	.	-	.	.	-	.
CCOC(=O)c1cnc(Nc2nc3ccccc3o2)nc1C	65	82	-	-	.	.
O=C1CC(=O)OC(c2ccc([N+](=O)[O-])cc2)O1	-	.	.	98	.	.
N#Cc1c(Nc2ccccc2)[n+]([O-])c2ccc(Cl)cc2[n+]1[O-]	-	-	72	-	-	-
COc1ccc(NC(=O)/C(Cl)=C(/Cl)S(=O)Cc2ccccc2Cl)cn1 (configuration not stated)	89	.	98	.	.	.
O=C(Nc1ccncc1)Nc1cccc(C(F)(F)F)c1	-	-	-	-	-	-
CCCCc1ccc(-c2ccc(Br)cc2)nc1	-	-	-	-	-	.
COCC(=O)N1C[C@H]2[C@@H](c3ccccc31)[C@H](CO)N2C(=O)C1CCCC1	.	-	.	.	-	-
O=C(Nc1ccccc1)N1C[C@@H]2N[C@H](C1)[C@@H]2c1ccc(/C=C/c2ccccc2)cc1	.	-	.	.	-	113
CCN(CC)S(=O)(=O)c1cc(NC(=O)CNc2cccc(S(=O)(=O)N3CCCC3)c2)ccc1C	-	.	-	91	.	.
Cc1cc(=O)oc2cc(Oc3ncccn3)ccc12	44.9	.	-	-	.	-
CC1CCc2nc(NC(=O)c3ccco3)sc2C1 (configuration not stated)	60	.	-	-	.	.
Cc1ccc(S(=O)(=O)N(C)C[C@@H]2Oc3ccc(NC(=O)Nc4ccc5c(c4)OCO5)cc3CC(=O)N([C@H](C)CO)C[C@@H]2C)cc1	.	-	.	.	56	-
O=C(CCl)N=c1sccn1Cc1ccccc1Cl	-	-	-	-	63	100
COc1ccc(-c2sc3ccccc3c2-c2ccc(OCCN(C)C)cc2)cc1	-	-	76	-	-	100
